From PubChem BioAssay come the findings set out here.

Results filed as inconclusive are left out. Active and inactive are the calls of the source.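 How the source made its calls, unless noted: active means binding below the plate cutoff, the plate median minus 3 SD, with a reading above zero; inconclusive means below the plate cutoff but reading exactly zero; inactive means the rest.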

Test [1] can be described thus: rapamycin-like changes in RPL19A-GFP expression – cell-based, S. cerevisiae, multiplex flow cytometry, primary screen (AID 1862; in the data active means percent of DMSO control GFP below about 86%;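 further: lower values mimic rapamycin by blocking the RPL19A rise seen in DMSO cells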). The conditions noted are these: S. cerevisiae RPL19A-GFP strain, flow cytometry fluorescence, 3 h; at 10 µM; stronger effect = lower value. For orientation: Flow cytometry measures light scatter and fluorescence of single cells or particles in a stream.

A short description of test [2]: TOR pathway GLN3 branch reporter MEP2-GFP changes – S. cerevisiae, multiplex flow cytometry, primary screen (AID 1867;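 active means GFP response, as percent of the DMSO control, above the screen-wide mean plus 3 SD, about 139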;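 further: median GFP channel fluorescence of barcode-gated MEP2-GFP cells measured by flow cytometry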). The conditions noted are these: S. cerevisiae MEP2-GFP strain, 3 h, at 10 µM, stronger effect = higher value, 100% means same as DMSO wells.
A short description of test [3]: TOR pathway RTG branch CIT2 reporter changes – S. cerevisiae, GFP fusion, multiplex flow cytometry, primary screen (AID 1870;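 active means percent response above a set limit, the screen-wide mean plus 3 SD, cut at about 130% in these data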;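 further: barcoded CIT2-GFP strain pooled with four other GFP strains with rapamycin as positive control; median GFP fluorescence per well over plate mean of DMSO wells so 100% = DMSO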). To be noted: S. cerevisiae CIT2-GFP expression, 3 h, at 10 µM, stronger effect = higher value.
A short description of test [4]: TOR pathway LAP4-GFP level changes – S. cerevisiae, multiplex flow cytometry, primary screen (AID 1873;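 active means GFP signal, as percent of the solvent control, above the screen mean plus 3 SD, about 149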). The conditions noted are these: S. cerevisiae LAP4-GFP expression, 3 h, at 10 µM, stronger effect = higher value.
The nature of test [5]: yeast AGP1-GFP level changes, GLN3 branch – cell-based, multiplex flow cytometry, S. cerevisiae, primary screen (AID 1887;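 active means GFP signal above the screen-wide mean plus 3 SD, that is over about 124.5% of the solvent control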;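 further: AGP1-GFP fusion strain of S. cerevisiae within a five-strain barcoded multiplex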). To be noted: 3 h, at 10 µM, stronger effect = higher value.
The nature of test [6]: reduced mouse 2C T cell binding to pMHC/ICAM-1 vesicles – MLPCN validation set, flow cytometry, LFA-1/ICAM-1 modulator project, pilot screen (AID 2523;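 active means response below a set limit, under 55% cells CD8-positive and vesicle-bound, and CD8 cells' 90th-percentile brightness under 279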;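 on vesicle binding response: mean PE anti-B7-1 fluorescence of CD8+ cells relative to row control; 100% = QL9-loaded vesicles with DMSO vehicle in the same plate row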). To be noted: 2C mouse CD8+ T cells, at 7 µM, stronger effect = lower value; double positive events: measured here: CD8+/vesicle+ event percentage.
In test [7] the target is Integrin beta-1 (Homo sapiens) + Integrin alpha-4 (Homo sapiens) (UniProt P13612+P05556). As to the kind of experiment: alpha4beta1 integrin LIBS antibody binding reduction – U937 cells, HUTS-21 mAb, flow cytometry, validation set, VLA-4 allosteric modulator project, pilot screen (AID 2674;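 active means inhibition above 50%, about 3 SD of the validation set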;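 further: antibody binding induced by the VLA-4 ligand LDV present at three times its Kd; 0% = LDV ligand with antibody and no compound and 100% = antibody without LDV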). The conditions noted are these: HUTS-21 LIBS mAb binding, at 6.7 µM, stronger effect = higher value, binding induced by LDV ligand.
Sequence of Integrin beta-1 (Homo sapiens) + Integrin alpha-4 (Homo sapiens) (P05556 whole entry, looked up): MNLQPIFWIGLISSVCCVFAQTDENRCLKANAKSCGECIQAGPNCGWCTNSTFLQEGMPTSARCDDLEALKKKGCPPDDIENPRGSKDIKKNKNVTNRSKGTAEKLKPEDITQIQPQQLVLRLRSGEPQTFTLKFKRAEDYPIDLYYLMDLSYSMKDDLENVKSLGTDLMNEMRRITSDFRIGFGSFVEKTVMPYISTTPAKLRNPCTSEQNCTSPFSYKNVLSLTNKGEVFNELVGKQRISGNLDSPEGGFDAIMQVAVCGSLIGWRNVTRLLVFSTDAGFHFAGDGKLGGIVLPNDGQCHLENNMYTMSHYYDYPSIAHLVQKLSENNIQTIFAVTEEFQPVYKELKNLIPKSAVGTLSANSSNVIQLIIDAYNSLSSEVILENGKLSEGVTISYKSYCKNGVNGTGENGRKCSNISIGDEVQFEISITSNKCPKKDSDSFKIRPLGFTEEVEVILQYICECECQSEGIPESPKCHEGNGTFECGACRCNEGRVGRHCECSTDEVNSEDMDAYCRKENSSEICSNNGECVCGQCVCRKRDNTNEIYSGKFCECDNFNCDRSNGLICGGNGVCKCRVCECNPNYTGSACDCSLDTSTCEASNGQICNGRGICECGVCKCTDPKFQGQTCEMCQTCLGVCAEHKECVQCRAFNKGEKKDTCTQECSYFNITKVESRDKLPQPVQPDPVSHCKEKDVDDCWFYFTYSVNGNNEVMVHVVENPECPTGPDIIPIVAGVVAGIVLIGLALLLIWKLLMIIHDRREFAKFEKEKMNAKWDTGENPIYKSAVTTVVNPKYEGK
Sequence of Integrin beta-1 (Homo sapiens) + Integrin alpha-4 (Homo sapiens) (P13612 whole entry, looked up): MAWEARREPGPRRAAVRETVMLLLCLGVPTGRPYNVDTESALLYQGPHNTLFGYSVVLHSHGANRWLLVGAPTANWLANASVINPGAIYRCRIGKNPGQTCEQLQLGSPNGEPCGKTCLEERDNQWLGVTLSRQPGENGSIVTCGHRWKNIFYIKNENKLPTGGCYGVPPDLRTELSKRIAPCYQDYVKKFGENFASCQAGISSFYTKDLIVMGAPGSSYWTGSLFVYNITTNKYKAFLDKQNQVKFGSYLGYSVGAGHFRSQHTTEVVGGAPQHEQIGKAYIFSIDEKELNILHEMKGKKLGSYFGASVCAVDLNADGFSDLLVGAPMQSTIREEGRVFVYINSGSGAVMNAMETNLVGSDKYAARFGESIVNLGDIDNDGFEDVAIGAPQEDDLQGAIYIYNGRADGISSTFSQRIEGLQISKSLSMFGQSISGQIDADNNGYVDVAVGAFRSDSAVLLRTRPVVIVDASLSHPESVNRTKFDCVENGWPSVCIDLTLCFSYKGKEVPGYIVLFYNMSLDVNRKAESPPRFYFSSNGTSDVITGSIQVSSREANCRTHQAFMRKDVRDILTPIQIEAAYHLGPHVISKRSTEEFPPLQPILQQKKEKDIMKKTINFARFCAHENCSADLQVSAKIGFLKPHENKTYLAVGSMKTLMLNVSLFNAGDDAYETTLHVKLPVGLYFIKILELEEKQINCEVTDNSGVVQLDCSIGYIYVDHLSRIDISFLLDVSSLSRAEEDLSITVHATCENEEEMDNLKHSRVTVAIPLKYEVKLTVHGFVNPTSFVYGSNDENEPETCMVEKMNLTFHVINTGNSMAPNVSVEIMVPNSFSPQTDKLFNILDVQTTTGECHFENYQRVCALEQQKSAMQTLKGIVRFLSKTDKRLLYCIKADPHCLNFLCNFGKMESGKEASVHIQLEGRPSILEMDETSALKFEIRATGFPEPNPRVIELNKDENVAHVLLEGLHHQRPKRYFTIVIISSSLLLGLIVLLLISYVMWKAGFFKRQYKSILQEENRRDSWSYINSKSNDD

A short description of test [8]: calorie-restriction mimetic ROS inhibitors, yeast – validation compound set, pilot screen (AID 2706;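 active means superoxide response below 65% of plate, a cut near 3 SD across the whole screen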;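 further: yeast exposed to compound for one week at 30 degrees C before staining; 100% = mean of all compound wells on the same plate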). To be noted: S. cerevisiae aging, superoxide DHE fluorescence; at 10 µM, stronger effect = lower value.
In test [9] the target is Beta-adrenergic receptor kinase 1 (Homo sapiens) (UniProt P25098). As to the kind of experiment: GRK2 binders displacing RNA aptamer, biochemical, validation, human GRK2, bead flow cytometry (AID 488806;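 active means aptamer binding inhibition above 30%, about 3 SD of noise from non-fluorescent compounds; inactive means inhibition at or below 30%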). To be noted: bead-bound GRK2, FAM-aptamer displacement, at 10 µM, stronger effect = higher value.
Sequence of Beta-adrenergic receptor kinase 1 (Homo sapiens) (P25098 whole entry, looked up): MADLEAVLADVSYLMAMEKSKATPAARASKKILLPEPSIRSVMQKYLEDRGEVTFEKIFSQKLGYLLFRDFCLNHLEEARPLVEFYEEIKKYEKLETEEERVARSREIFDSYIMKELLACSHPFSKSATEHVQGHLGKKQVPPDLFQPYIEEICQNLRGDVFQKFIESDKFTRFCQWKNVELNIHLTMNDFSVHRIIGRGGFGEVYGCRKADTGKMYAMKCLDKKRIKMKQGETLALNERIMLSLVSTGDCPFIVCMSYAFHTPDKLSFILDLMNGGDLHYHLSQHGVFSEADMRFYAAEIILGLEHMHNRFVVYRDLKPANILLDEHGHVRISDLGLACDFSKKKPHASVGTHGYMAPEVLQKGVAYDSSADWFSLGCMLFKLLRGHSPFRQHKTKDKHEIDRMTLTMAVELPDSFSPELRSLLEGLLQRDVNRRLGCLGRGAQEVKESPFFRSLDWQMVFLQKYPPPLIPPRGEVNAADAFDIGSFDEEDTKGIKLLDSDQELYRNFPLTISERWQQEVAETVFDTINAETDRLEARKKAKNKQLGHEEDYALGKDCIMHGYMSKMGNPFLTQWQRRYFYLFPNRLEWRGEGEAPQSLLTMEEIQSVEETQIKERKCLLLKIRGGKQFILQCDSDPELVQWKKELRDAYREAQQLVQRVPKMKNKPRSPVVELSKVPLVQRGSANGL
In test [10] the target is AP-2 complex subunit beta (Homo sapiens) (UniProt P63010). Kind of test: beta-arrestin/AP2 interaction blockers – biochemical, validation set, GST-AP2 beads, flow cytometry, pilot screen (AID 504541;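 active means inhibition above 54%, about 3 SD of non-fluorescent compounds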;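 further: AP2 carries R879A mutation and is captured from E. coli lysate; bead-bound FITC arrestin peptide fluorescence measuring arrestin peptide binding to AP2; 0% = DMSO wells and 100% = excess unlabeled arrestin peptide control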). To be noted: FITC arrestin peptide, at 10 µM, stronger effect = higher value, AP2 beta2 appendage fragment, R879A mutant.
Sequence of AP-2 complex subunit beta (Homo sapiens) (P63010 whole entry, looked up, the tested form may be a part, one chain of several): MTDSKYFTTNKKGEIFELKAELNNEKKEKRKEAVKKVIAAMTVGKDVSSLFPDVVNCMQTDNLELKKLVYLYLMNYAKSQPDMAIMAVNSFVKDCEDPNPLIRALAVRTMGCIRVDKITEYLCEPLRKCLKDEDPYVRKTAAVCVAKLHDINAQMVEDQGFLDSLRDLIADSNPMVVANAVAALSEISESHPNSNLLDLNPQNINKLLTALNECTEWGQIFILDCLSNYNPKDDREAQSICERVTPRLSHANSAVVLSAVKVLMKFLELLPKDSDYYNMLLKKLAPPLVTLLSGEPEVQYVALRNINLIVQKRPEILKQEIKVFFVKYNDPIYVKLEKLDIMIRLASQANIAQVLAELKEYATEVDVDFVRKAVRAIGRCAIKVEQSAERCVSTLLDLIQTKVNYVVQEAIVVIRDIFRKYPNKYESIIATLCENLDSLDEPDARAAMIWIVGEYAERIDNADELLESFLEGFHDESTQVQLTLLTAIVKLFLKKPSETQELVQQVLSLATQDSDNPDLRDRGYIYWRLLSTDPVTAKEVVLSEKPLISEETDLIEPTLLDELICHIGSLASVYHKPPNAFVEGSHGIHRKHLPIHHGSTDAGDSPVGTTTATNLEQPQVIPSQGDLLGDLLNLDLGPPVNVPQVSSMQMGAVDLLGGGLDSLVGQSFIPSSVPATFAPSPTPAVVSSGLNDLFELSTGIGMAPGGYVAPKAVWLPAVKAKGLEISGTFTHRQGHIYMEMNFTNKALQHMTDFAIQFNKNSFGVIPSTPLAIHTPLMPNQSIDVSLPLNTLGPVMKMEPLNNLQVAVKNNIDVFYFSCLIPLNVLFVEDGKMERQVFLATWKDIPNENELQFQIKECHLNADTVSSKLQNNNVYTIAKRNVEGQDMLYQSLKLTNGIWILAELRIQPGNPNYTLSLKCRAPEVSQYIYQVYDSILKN
Test [11] in a line: cytosolic pH regulators acting via V-ATPase – S. cerevisiae, pHLuorin, HTS validation (AID 504600; in the data active means response above about 15%;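 further: plate controls were DMSO for no effect and reference compound for full effect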). The conditions noted are these: V-ATPase proton transport, at 10 µM, stronger effect = higher value.
The subject of test [12] is anti-desmoglein-3 scFv antibody binding to human DSG3. Kind of test: blockers of pathogenic pemphigus antibody–desmoglein-3 binding – biochemical, validation compound set, bead-based, flow cytometry, pilot screen (AID 588368).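 Further: signal is the median channel fluorescence of bead-bound GFP antibody.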 To be noted: Protein G beads, DSG3-Fc, scFv-GFP binding, at 10 µM, stronger effect = lower value.
The nature of test [13]: Nile Red efflux blockade in pump-expressing yeast – validation compound set, multiplex, phenotypic, pilot screen (AID 588506;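 active means efflux inhibition above 0.42, the validation set average plus 4 SD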;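 further: Nile Red retained in cells so higher fluorescence means more efflux inhibition; 0 = negative control wells and 1 = enniatin B 25 µM full block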). To be noted: S. cerevisiae pump-expressing triplex, Nile Red efflux flow cytometry; at 10 µM; stronger effect = higher value; the pumps come from Candida albicans.
The target of test [14] is ATP-binding cassette sub-family B member 6 (Homo sapiens) (UniProt Q9NP58). Kind of test: blockers of ABCB6-driven porphyrin uptake – K562-ABCB6 cells, flow cytometry, validation set, pilot screen (AID 588550;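 active means inhibition above the screen-wide mean plus 3 SD, about 51%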;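 further: 0% = DMSO wells and 100% = benzethonium chloride 70 µM positive control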). The conditions noted are these: K562-ABCB6 porphyrin accumulation, 1 h, at 10 µM, stronger effect = higher value.
Sequence of ATP-binding cassette sub-family B member 6 (Homo sapiens) (Q9NP58 whole entry, looked up): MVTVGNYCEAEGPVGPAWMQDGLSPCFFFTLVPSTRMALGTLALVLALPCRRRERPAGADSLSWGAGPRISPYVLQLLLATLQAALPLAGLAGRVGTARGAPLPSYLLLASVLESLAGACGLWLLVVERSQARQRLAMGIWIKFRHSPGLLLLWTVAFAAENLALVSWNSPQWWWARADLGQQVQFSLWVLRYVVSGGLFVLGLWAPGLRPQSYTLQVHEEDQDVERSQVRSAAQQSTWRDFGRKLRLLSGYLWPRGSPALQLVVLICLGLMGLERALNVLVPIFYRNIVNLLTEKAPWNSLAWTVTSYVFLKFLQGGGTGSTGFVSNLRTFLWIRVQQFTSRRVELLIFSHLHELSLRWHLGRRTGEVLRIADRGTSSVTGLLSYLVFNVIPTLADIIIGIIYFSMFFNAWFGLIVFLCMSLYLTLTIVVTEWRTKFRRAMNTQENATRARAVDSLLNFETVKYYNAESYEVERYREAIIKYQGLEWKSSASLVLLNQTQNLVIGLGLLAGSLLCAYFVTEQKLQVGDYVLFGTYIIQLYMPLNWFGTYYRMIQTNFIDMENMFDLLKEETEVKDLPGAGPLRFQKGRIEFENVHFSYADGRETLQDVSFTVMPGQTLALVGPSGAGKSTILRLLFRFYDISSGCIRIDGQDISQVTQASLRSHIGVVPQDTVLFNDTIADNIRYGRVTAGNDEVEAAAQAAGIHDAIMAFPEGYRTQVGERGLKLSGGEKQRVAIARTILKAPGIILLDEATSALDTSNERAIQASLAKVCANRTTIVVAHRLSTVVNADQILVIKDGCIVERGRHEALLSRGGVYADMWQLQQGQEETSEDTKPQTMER
Test [15] in a line: AML differentiation inducers, ER-HoxA9 marrow cells – cell-based, GFP/MAC1 double positive, flow cytometry, validation set, primary screen (AID 588685;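 active means differentiation response of at least 50%, scaled between solvent and reference control, from cells with both markers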;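 further: compound exposure lasts four days before antibody staining and flow analysis; 0% = DMSO wells and 100% = 5 µM fulvestrant positive control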). To be noted: stronger effect = higher value, normalized: vehicle 0, fulvestrant 100.

The inhibition is the change of the read-out against control, counted positive when it falls. `CCCN(CCC)S(=O)(=O)c1ccc(C(=O)O)cc1`: in test [1], the percent of DMSO control GFP was 101% (inactive). Further, the GFP response vs DMSO is 107% (inactive) in test [2] and 124% (inactive) in test [4]. Besides, in test [3], the percent response of DMSO control is 96.9% (inactive). In addition, the GFP response, % of DMSO in test [5] is 104% (inactive). In addition, the double positive events in test [6] was 56.2%. In addition, in test [6], the vesicle binding response is 170% (inactive). The inhibition is 1.62% (inactive) in test [7], -3.49% (inactive) in [10] and 4% (inactive) in test [14]. In test [8], the superoxide response (% of plate) was 104% (inactive). The aptamer binding inhibition in [9] was 1% (inactive). Further, in test [11], the response was 0.87% (inactive). Further, in [12], the binding (% of control) is 99.3% (inactive). In addition, the efflux inhibition (fraction of control) in test [13] was -0.05 (inactive). In [15], the differentiation response was -24.4% (inactive).

On to `COCCCC/C(=N\OCCN)c1ccc(C(F)(F)F)cc1`, for which, in test [1], the percent of DMSO control GFP was 108% (inactive). The GFP response vs DMSO in test [2] is 108% (inactive); in test [4], 93.3% (inactive). For the same compound, in test [3], the percent response of DMSO control was 98.8% (inactive). Further, in test [5], the GFP response, % of DMSO is 105% (inactive). Moreover, the double positive events in [6] was found to be 60.3%. Also, the vesicle binding response in test [6] is 182% (inactive). The inhibition in test [7] was 10% (inactive); in [10], -0.39% (inactive); in test [14], 3% (inactive). In addition, the superoxide response (% of plate) in test [8] was 102% (inactive). Also, the aptamer binding inhibition in [9] was -7% (inactive). Further, in test [11], the response was 1.1% (inactive). Besides, the binding (% of control) in [12] is 91.7% (inactive). In addition, the efflux inhibition (fraction of control) in [13] is 0.18 (inactive). The differentiation response in test [15] is 139% (active).

In the case of `COc1ccc2oc(=O)c(-c3nc(C)cs3)cc2c1`, the percent of DMSO control GFP in test [1] is 98% (inactive). Also, the figures for the GFP response vs DMSO in test [2] and in test [4] were 101% (inactive) and 106% (inactive), respectively. For the same compound, in test [3], the percent response of DMSO control was 96.9% (inactive). Also, the GFP response, % of DMSO in [5] is 88.2% (inactive). The double positive events in test [6] was found to be 54.8%. For the same compound, the vesicle binding response in test [6] is 204% (inactive). Further, the figures for the inhibition in [7], in test [10] and in test [14] were 9.09% (inactive), -7.03% (inactive) and 7% (inactive), respectively. Further, the superoxide response (% of plate) in test [8] is 89.3% (inactive). The aptamer binding inhibition in test [9] was 6% (inactive). In addition, the response in [11] was -3.63% (inactive). The binding (% of control) in [12] is 92.6% (inactive). Also, the efflux inhibition (fraction of control) in [13] is -0.05 (inactive). Further, the differentiation response in [15] was -1.82% (inactive).

For `C/C=C/Cn1c(SC)nc2c1c(=O)[nH]c(=O)n2C`, the percent of DMSO control GFP in [1] is 102% (inactive). Moreover, the figures for the GFP response vs DMSO in test [2] and in test [4] were 101% (inactive) and 93.3% (inactive), respectively. Moreover, the percent response of DMSO control in test [3] is 95.9% (inactive). Also, in test [5], the GFP response, % of DMSO was 93.4% (inactive). Further, in test [6], the double positive events was 59%. The vesicle binding response in test [6] was 124% (inactive). Moreover, the figures for the inhibition in [7], in test [10] and in [14] were 3.49% (inactive), 34.4% (inactive) and 0% (inactive), respectively. For the same compound, the superoxide response (% of plate) in test [8] is 97.4% (inactive). Besides, in test [9], the aptamer binding inhibition was 0% (inactive). Further, the response in [11] was 1.09% (inactive). Further, the binding (% of control) in test [12] was 103% (inactive). Besides, the efflux inhibition (fraction of control) in test [13] is 0.78 (active). In test [15], the differentiation response was -14.7% (inactive).

With `COc1ccccc1-c1ccc(/C=C2/C=C(CC(C)C)OC2=O)o1`, the percent of DMSO control GFP in [1] was 99.5% (inactive). For the same compound, the GFP response vs DMSO is 101% (inactive) in [2] and 105% (inactive) in test [4]. For the same compound, in [3], the percent response of DMSO control was 93% (inactive). In addition, the GFP response, % of DMSO in [5] was 90.1% (inactive). Moreover, in test [6], the double positive events came to 58.1%. Moreover, the vesicle binding response in test [6] was 120% (inactive). Further, the inhibition in test [7] was -43.1% (inactive); in test [10], 2.34% (inactive); in test [14] it was 5% (inactive). The superoxide response (% of plate) in test [8] was 103% (inactive). The aptamer binding inhibition in test [9] is 2% (inactive). For the same compound, the response in test [11] is 1.04% (inactive). Besides, the binding (% of control) in test [12] is 99.5% (inactive). In addition, the efflux inhibition (fraction of control) in test [13] was 0.75 (active). For the same compound, in test [15], the differentiation response was -22.8% (inactive).
